Some test systems named below: DU-145 prostate; K-562 leukemia; MALME-3M melanoma; MDA-MB-231 breast; RXF 393 renal; SF-268 CNS; SF-295 CNS; SF-539 CNS; UACC-257 melanoma; M14 melanoma; HCT-15 colon; HT29 colon; SNB-75 CNS; SNB-19 CNS; U251 CNS; PC-3 prostate; SK-MEL-5 melanoma; UACC-62 melanoma; LOX IMVI melanoma; SK-MEL-28 melanoma.
Experiment in all cases: NCI-60 one-dose screen, 48 h (100 = growth as untreated, 0 = no growth, -100 = all killed)
Common to all, as to conditions: 10 µM unless noted

These results are taken from PubChem BioAssay (NCI).

Structures are written as SMILES. Compounds without any hit were thinned out: in the full panel of roughly 83,000, 20% have a hit.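 Cells were grown in 96-well plates and exposed to the test compound at a single concentration for 48 hours; results are reported as percent growth, with values below 10 considered active.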 Unmarked numbers belong to inactive results. Active and inactive are the calls of the source.

As to `O=C(/C=C/c1cccc2ccccc12)c1ccc(NC(=O)c2ccccc2CN2C(=O)c3ccccc3C2=O)cc1`, the growth with DU-145 prostate is 42.7%; in the assay on K-562 leukemia, 20.2%; in the assay on MALME-3M melanoma it was 79.6%; with MDA-MB-231 breast it was 58.4%; in the assay with RXF 393 renal, 91.5%; in the assay with SF-268 CNS, 75.4%. In addition, the growth with SF-295 CNS was 96.4%; with SF-539 CNS, 90.2%; in the assay on UACC-257 melanoma, 88%; with M14 melanoma, 72.8%; in the assay with HCT-15 colon, 54.2%; in the assay on HT29 colon it was 41.7%. Further, the growth with SNB-75 CNS is 61.2%; with SNB-19 CNS, 76.7%; in the assay on U251 CNS it was 64.5%; with PC-3 prostate, 74%; with SK-MEL-5 melanoma, 87.9%; with UACC-62 melanoma, 69.3%. The figures for the growth in the assay on LOX IMVI melanoma and with SK-MEL-28 melanoma were 60.9% and 96.7%, respectively.

With `CCN(CC)S(=O)(=O)c1ccc(NC(=O)CSc2nnc(C)n2-c2ccccc2)cc1`, the growth in the assay with DU-145 prostate was 120%; in the assay on K-562 leukemia, 88.5%; in the assay on MALME-3M melanoma, 132%; in the assay with MDA-MB-231 breast, 108%; in the assay with RXF 393 renal, 110%; in the assay with SF-268 CNS it was 97.7%. Besides, the growth was 115% in the assay on SF-295 CNS; 101% in the assay with SF-539 CNS; 95.4% in the assay with UACC-257 melanoma; 116% in the assay on M14 melanoma; 113% in the assay with HCT-15 colon; 111% in the assay with HT29 colon. The growth in the assay on SNB-75 CNS was 98.5%; with SNB-19 CNS, 102%; with U251 CNS, 104%; in the assay on PC-3 prostate, 95.2%; in the assay on SK-MEL-5 melanoma it was 105%; in the assay with UACC-62 melanoma, 92.8%. In addition, the values for the growth in the assay with LOX IMVI melanoma and in the assay on SK-MEL-28 melanoma were 102% and 108%, respectively.

Consider `O=C1COCCN1c1ccc(NCc2cn(C(=O)c3ccc(Cl)cc3)c3ccccc23)cc1`, for which the growth in the assay with DU-145 prostate was 84.2%; in the assay with K-562 leukemia, 28.3%; in the assay on MALME-3M melanoma it was 78.1%; in the assay with MDA-MB-231 breast, 118%; with RXF 393 renal it was 8.91% (active); with SF-268 CNS it was 98%. For the same molecule, the growth with SF-295 CNS is 47.2%; with SF-539 CNS, 93.4%; with UACC-257 melanoma it was 33.6%; in the assay with M14 melanoma, 74.1%; in the assay on HCT-15 colon, 54.9%; in the assay on HT29 colon, 44.5%. Further, the growth was 59.6% with SNB-75 CNS; 91.7% in the assay on SNB-19 CNS; 50.9% in the assay on U251 CNS; 71.4% with PC-3 prostate; 25.1% in the assay with SK-MEL-5 melanoma; -41.1% (active) in the assay with UACC-62 melanoma. Also, the growth in the assay on LOX IMVI melanoma was 77.1%; with SK-MEL-28 melanoma it was 97%.

As for `COc1ccc(C(=O)C(C)C)c2ccccc12`, the growth was 104% with DU-145 prostate; 92.7% in the assay on K-562 leukemia; 115% in the assay on MALME-3M melanoma; 104% with MDA-MB-231 breast; 109% with RXF 393 renal; 102% in the assay with SF-268 CNS. The growth with SF-295 CNS is 103%; in the assay on SF-539 CNS, 103%; with UACC-257 melanoma, 128%; in the assay on M14 melanoma, 104%; in the assay on HCT-15 colon, 99.6%; with HT29 colon, 106%. Besides, the growth is 115% in the assay with SNB-75 CNS; 108% with SNB-19 CNS; 110% with U251 CNS; 93.4% in the assay with PC-3 prostate; 109% with SK-MEL-5 melanoma; 106% in the assay with UACC-62 melanoma. Further, the growth in the assay with LOX IMVI melanoma was 96.4%; in the assay with SK-MEL-28 melanoma, 126%.

Consider `NCCOc1ncccc1/C=C1\c2ccccc2-c2ccc(C(F)F)cc21`, for which the growth with DU-145 prostate is 13.1%; in the assay with K-562 leukemia, 16.5%; in the assay with MALME-3M melanoma, 61.6%; in the assay with MDA-MB-231 breast, 35.3%; in the assay on RXF 393 renal, 61.5%; with SF-268 CNS, 54.3%. Further, the growth in the assay with SF-295 CNS was 53.7%; with SF-539 CNS it was 49.3%; with UACC-257 melanoma, 102%; with M14 melanoma, 64.5%; in the assay on HCT-15 colon it was 28.8%; with HT29 colon it was 48.9%. Besides, the growth in the assay with SNB-75 CNS was 53.2%; in the assay on SNB-19 CNS it was 40.4%; in the assay with U251 CNS, 35.9%; in the assay with PC-3 prostate, 50.9%; with SK-MEL-5 melanoma, 58.2%; with UACC-62 melanoma it was 68.2%. Besides, the figures for the growth in the assay with LOX IMVI melanoma and in the assay on SK-MEL-28 melanoma were 12.3% and 82%, respectively.

Turning to `CC1(C)C2CC1C1(/C=N\Nc3ccccc3)C(C2)C(C#N)(C#N)C1(C#N)C#N` (stereo not given), the growth is 101% with DU-145 prostate; 84.9% with K-562 leukemia; 97.7% in the assay with MALME-3M melanoma; 75.8% in the assay on MDA-MB-231 breast; 103% in the assay on RXF 393 renal; 86.3% with SF-268 CNS. Besides, the growth is 104% in the assay on SF-295 CNS; 107% in the assay on SF-539 CNS; 98.9% with UACC-257 melanoma; 83.6% in the assay with M14 melanoma; 87.3% with HCT-15 colon; 102% in the assay with HT29 colon. In addition, the growth in the assay on SNB-75 CNS was 91.4%; in the assay with SNB-19 CNS, 96.2%; in the assay on U251 CNS, 94.8%; in the assay with PC-3 prostate, 72.2%; with SK-MEL-5 melanoma, 94.4%; in the assay with UACC-62 melanoma, 58.5%. The growth is 52.2% in the assay on LOX IMVI melanoma and 106% with SK-MEL-28 melanoma.

For `CCN(CC)CCCNc1nc2ccccc2c2c(=O)c3cc(Cl)ccc3sc12`, the growth was 54.4% in the assay on DU-145 prostate; -44.2% (active) in the assay on K-562 leukemia; 84.6% in the assay with MALME-3M melanoma; -9.32% (active) in the assay on MDA-MB-231 breast; 76% with RXF 393 renal; 55.6% with SF-268 CNS. The growth is 104% in the assay with SF-295 CNS; 58.3% in the assay with SF-539 CNS; 102% in the assay with UACC-257 melanoma; 1.36% (active) with M14 melanoma; 36.2% in the assay with HCT-15 colon; 11.7% with HT29 colon. Also, the growth is 68.3% in the assay with SNB-75 CNS; 79.6% with SNB-19 CNS; 41.5% with U251 CNS; 54.7% with PC-3 prostate; 92.7% with SK-MEL-5 melanoma; 73.8% in the assay with UACC-62 melanoma. The figures for the growth in the assay on LOX IMVI melanoma and in the assay with SK-MEL-28 melanoma were -81.2% (active) and 84.3%, respectively.

Turning to `COc1cc(C(=O)/C=C/c2sc(Cl)nc2Cl)cc(OC)c1OC`, the growth with DU-145 prostate was 43.5%; with K-562 leukemia it was 3.23% (active); in the assay with MALME-3M melanoma, -35.1% (active); with MDA-MB-231 breast it was 31.7%; with RXF 393 renal, -28.9% (active); in the assay with SF-268 CNS, 61.5%. Further, the growth in the assay with SF-295 CNS is 92.8%; with SF-539 CNS, -11.9% (active); in the assay with UACC-257 melanoma it was 70.8%; with M14 melanoma, 42.3%; in the assay on HCT-15 colon it was -57.2% (active); in the assay with HT29 colon, 25.1%. The growth is 73.1% with SNB-75 CNS; 77.6% with SNB-19 CNS; 6.7% (active) with U251 CNS; 50.8% in the assay with PC-3 prostate; 88.7% in the assay on SK-MEL-5 melanoma; 85.1% in the assay with UACC-62 melanoma. Moreover, the values for the growth with LOX IMVI melanoma and with SK-MEL-28 melanoma were -86.5% (active) and 18.5%, respectively.
